Measured values from PubChem BioAssay (EPA / NIEHS).
Active and inactive are the calls of the source. How the source made its calls: active means hit-call score of the fitted dose curve at least 0.9, where 1 is the maximum; inactive means score below 0.9.

How the values were obtained:
Settings in all cases: mRNA level, 48 h; actives raise or lower the signal
[1] = read-out: Cytochrome P450 (CYP24A1), CYP24A1 (gene 1591); experiment: LTEA_HepaRG_CYP24A1: Life Technologies and Expression Analysis (LTEA) Assay for Cytochrome P450 (CYP24A1) using HepaRG (AID 2283478)
Method in brief: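 qRT-PCR read-out: CYP24A1 transcript levels normalized to three housekeeping genes, bidirectional curve fits against 0.5% DMSO baseline. Human HepaRG cells treated 48 h with chemicals at eight concentrations from 100 uM in half-log steps.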

[2] = read-out: Cytochrome P450 (CYP1A2), CYP1A2 (gene 1544); experiment: LTEA_HepaRG_CYP1A2: Life Technologies and Expression Analysis (LTEA) Assay for Cytochrome P450 (CYP1A2) using HepaRG (AID 2283479)
Method in brief: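 HepaRG, 48 h exposure, top 100 uM, half-log 8-pt, 0.5% DMSO vehicle, duplicates. Readout: TaqMan qRT-PCR of CYP1A2 mRNA, housekeeping-normalized (ACTB/GAPDH/POLR2A). Gain/loss fit relative to DMSO baseline.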

[3] = read-out: cysteine-aspartic acid protease (CASP8), CASP8 (gene 841); experiment: LTEA_HepaRG_CASP8: Life Technologies and Expression Analysis (LTEA) Assay for cysteine-aspartic acid protease (CASP8) using HepaRG (AID 2283480)
Method in brief: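 qRT-PCR readout of CASP8 mRNA, normalized to three housekeeping genes, after 48 h chemical exposure of HepaRG cells; 8-point half-log series, top 100 uM, 0.5% DMSO vehicle. Bidirectional curve fitting against DMSO baseline.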

[4] = read-out: Cytochrome P450 (CYP2B6), CYP2B6 (gene 1555); experiment: LTEA_HepaRG_CYP2B6: Life Technologies and Expression Analysis (LTEA) Assay for Cytochrome P450 (CYP2B6) using HepaRG (AID 2283481)
Method in brief: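 Read-out is CYP2B6 mRNA by TaqMan qRT-PCR, normalized to three housekeeping genes and fitted bidirectionally against 0.5% DMSO baseline. Human HepaRG cells received test chemicals for 48 h, top concentration 100 uM, half-log dilutions.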

[5] = read-out: Cytochrome P450 2C19 (Homo sapiens) (UniProt P33261); experiment: LTEA_HepaRG_CYP2C19: Life Technologies and Expression Analysis (LTEA) Assay for CYP2C19 using HepaRG (AID 2283482)
Method in brief: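 HepaRG, 48 h chemical exposure, 8-pt half-log series from 100 uM in 0.5% DMSO, duplicates. Readout: CYP2C19 mRNA by TaqMan qRT-PCR, housekeeping-normalized. Bidirectional fit vs DMSO baseline; phenobarbital 1mM as induction control.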

CYP2C8 (gene 1558) = experiment: LTEA_HepaRG_CYP2C8: Life Technologies and Expression Analysis (LTEA) Assay for CYP2C8 using HepaRG (AID 2283483)
Method in brief: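 HepaRG (human liver line), 48 h chemical exposure, 8-pt half-log series from 100 uM, 0.5% DMSO vehicle. Readout: CYP2C8 transcript by qRT-PCR, housekeeping-normalized. Bidirectional fit vs DMSO baseline.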

CYP2C9 (gene 1559) = experiment: LTEA_HepaRG_CYP2C9: Life Technologies and Expression Analysis (LTEA) Assay for CYP2C9 using HepaRG (AID 2283484)
Method in brief: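 HepaRG, 48 h dosing, 8-pt half-log series, top 100 uM, 0.5% DMSO vehicle. Read-out: CYP2C9 transcript by TaqMan qRT-PCR, housekeeping-normalized (ACTB/GAPDH/POLR2A). Gain or loss fitted vs DMSO baseline.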

CYP2E1 (gene 1571) = experiment: LTEA_HepaRG_CYP2E1: Life Technologies and Expression Analysis (LTEA) Assay for CYP2E1 using HepaRG (AID 2283485)
Method in brief: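 CYP2E1 transcript was measured by TaqMan qRT-PCR in human HepaRG cultures after 48 h chemical exposure (top 100 uM, half-log steps, 0.5% DMSO vehicle). Housekeeping-gene normalization; gain or loss fitted relative to DMSO baseline.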

CYP4A11 (gene 1579) = experiment: LTEA_HepaRG_CYP4A11: Life Technologies and Expression Analysis (LTEA) Assay for CYP4A11 using HepaRG (AID 2283486)
Method in brief: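 CYP4A11 transcript levels were quantified by TaqMan qRT-PCR after HepaRG human liver cells were treated for 48 hours with test chemicals (top 100 uM, half-log dilutions, 0.5% DMSO). Gain or loss of signal was fitted relative to DMSO.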

[6] = read-out: Cytochrome P450 3A4 (Homo sapiens) (UniProt P08684); experiment: LTEA_HepaRG_CYP3A4: Life Technologies and Expression Analysis (LTEA) Assay for CYP3A4 using HepaRG (AID 2283487)
Method in brief: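 Differentiated HepaRG cells, plated 48 h, then dosed 48 h in serum-free induction medium with 0.5% DMSO, 8 half-log concentrations up to 100 uM, duplicate. CYP3A4 mRNA by qRT-PCR, normalized to ACTB/GAPDH/POLR2A; bidirectional fit versus DMSO.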

[7] = read-out: Pro-epidermal growth factor (Homo sapiens) (UniProt P01133); experiment: LTEA_HepaRG_EGF: Life Technologies and Expression Analysis (LTEA) Assay for Epidermal growth factor (EGF) using HepaRG (AID 2283489)
Method in brief: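 qRT-PCR readout of EGF transcript after 48 h chemical exposure of HepaRG cells; eight concentrations from 100 uM down in half-log steps, duplicate wells, 0.5% DMSO vehicle. Bidirectional curve fitting against DMSO baseline.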

[8] = read-out: Ezrin (EZR), EZR (gene 7430); experiment: LTEA_HepaRG_EZR: Life Technologies and Expression Analysis (LTEA) Assay for Ezrin (EZR) using HepaRG (AID 2283491)
Method in brief: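 EZR transcript levels came from Fluidigm qRT-PCR and were normalized to three housekeeping genes after 48 h chemical exposure of HepaRG cells. Dosing used an 8-point half-log series with a 100 uM top concentration in 0.5% DMSO, tested in duplicate; both directions were fitted versus vehicle.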

[9] = read-out: Cytochrome P450 3A7 (Homo sapiens) (UniProt P24462); experiment: LTEA_HepaRG_CYP3A7: Life Technologies and Expression Analysis (LTEA) Assay for CYP3A7 using HepaRG (AID 2283492)
Method in brief: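 CYP3A7 transcript levels were read by TaqMan qRT-PCR on Fluidigm arrays after 48 h chemical exposure of human HepaRG cells, with housekeeping-gene normalisation. Eight half-log concentrations up to 100 uM in 0.5% DMSO were tested in duplicate.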

CYP3A5 (gene 1577) = experiment: LTEA_HepaRG_CYP3A5: Life Technologies and Expression Analysis (LTEA) Assay for CYP3A5 using HepaRG (AID 2283493)
Method in brief: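 qRT-PCR read-out: CYP3A5 transcript in HepaRG lysates, housekeeping-normalized (ACTB/GAPDH/POLR2A), fitted bidirectionally against 0.5% DMSO baseline. Exposure 48 h, eight half-log concentrations up to 100 uM, duplicates.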

[10] = read-out: Cytochrome P450 4A22 (Homo sapiens) (UniProt Q5TCH4); experiment: LTEA_HepaRG_CYP4A22: Life Technologies and Expression Analysis (LTEA) Assay for Cytochrome P450 4A22 (CYP4A22) using HepaRG (AID 2283495)
Method in brief: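 HepaRG, 48 h post-plating -> serum-free induction medium; dosed 48 h, duplicate, 8 conc. (100 uM top, half-log), 0.5% DMSO. Readout: CYP4A22 mRNA by qRT-PCR, ACTB/GAPDH/POLR2A normalization; gain/loss fit relative to DMSO.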

[11] = read-out: Glutathione S-Transferase (GSTA2), GSTA2 (gene 2939); experiment: LTEA_HepaRG_GSTA2: Life Technologies and Expression Analysis (LTEA) Assay for Glutathione S-Transferase (GSTA2) using HepaRG (AID 2283497)
Method in brief: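 qRT-PCR readout of GSTA2 transcript, normalized to three housekeeping genes, fitted bidirectionally against 0.5% DMSO baseline. Differentiated HepaRG cells received compound for 48 h at 8 concentrations (top 100 uM, half-log steps).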

[12] = read-out: Early growth response protein 1 (EGR1) transcription factor, EGR1 (gene 1958); experiment: LTEA_HepaRG_EGR1: Life Technologies and Expression Analysis (LTEA) Assay for Early growth response protein 1 (EGR1) transcription factor using HepaRG (AID 2283490)
Method in brief: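 HepaRG, 48 h exposure, 8-pt half-log series from 100 uM, 0.5% DMSO vehicle; EGR1 transcript by TaqMan qRT-PCR (Fluidigm array), housekeeping-normalized; bidirectional fit relative to DMSO baseline.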

[13] = read-out: Cytochrome P450 7A1 (Homo sapiens) (UniProt P22680); experiment: LTEA_HepaRG_CYP7A1: Life Technologies and Expression Analysis (LTEA) Assay for Cytochrome P450 7A1 (CYP7A1) using HepaRG (AID 2283496)
Method in brief: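 Using 0.5% DMSO as vehicle and baseline, chemicals were tested in duplicate over an 8-point range from 100 uM on HepaRG cells for 48 h; qRT-PCR signals were normalised to ACTB, GAPDH and POLR2A.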

[14] = read-out: DNA damage-inducible transcript 3 (DDIT3), DDIT3 (gene 1649); experiment: LTEA_HepaRG_DDIT3: Life Technologies and Expression Analysis (LTEA) Assay for DNA damage-inducible transcript 3 (DDIT3) using HepaRG (AID 2283488)
Method in brief: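 qRT-PCR readout (Fluidigm TaqMan), housekeeping-normalized to ACTB, GAPDH, POLR2A. HepaRG cells, 48 h exposure, 8-point half-log series from 100 uM in 0.5% DMSO, duplicates. Gain or loss of signal fitted against DMSO baseline.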

[15] = read-out: Fatty Acid-Binding Protein 1 (FABP1), FABP1 (gene 2168); experiment: LTEA_HepaRG_FABP1: Life Technologies and Expression Analysis (LTEA) Assay for Fatty Acid-Binding Protein 1 (FABP1) using HepaRG (AID 2283494)
Method in brief: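 qRT-PCR readout of FABP1 transcript (normalized to three housekeeping genes) after 48 h chemical exposure of HepaRG cells; eight concentrations, half-log steps, max 100 uM, 0.5% DMSO vehicle; gain or loss fitted relative to DMSO baseline.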

Measured: AC50

Chain of Cytochrome P450 3A4 (Homo sapiens) (P08684 whole entry, looked up): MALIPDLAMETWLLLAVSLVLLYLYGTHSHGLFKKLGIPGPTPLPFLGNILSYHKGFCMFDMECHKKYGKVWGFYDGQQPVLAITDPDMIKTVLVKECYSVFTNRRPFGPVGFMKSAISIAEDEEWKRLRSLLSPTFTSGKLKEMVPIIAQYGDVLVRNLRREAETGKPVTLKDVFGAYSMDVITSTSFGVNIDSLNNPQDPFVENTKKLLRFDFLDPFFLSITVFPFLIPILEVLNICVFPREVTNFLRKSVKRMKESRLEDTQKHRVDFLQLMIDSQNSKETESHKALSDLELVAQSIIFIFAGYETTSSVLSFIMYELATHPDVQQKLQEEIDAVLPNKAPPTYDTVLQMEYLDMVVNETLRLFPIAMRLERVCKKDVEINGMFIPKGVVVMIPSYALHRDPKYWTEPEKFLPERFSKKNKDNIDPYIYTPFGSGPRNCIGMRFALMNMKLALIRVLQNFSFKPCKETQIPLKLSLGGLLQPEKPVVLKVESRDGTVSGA
Chain of Cytochrome P450 2C19 (Homo sapiens) (P33261 whole entry, looked up): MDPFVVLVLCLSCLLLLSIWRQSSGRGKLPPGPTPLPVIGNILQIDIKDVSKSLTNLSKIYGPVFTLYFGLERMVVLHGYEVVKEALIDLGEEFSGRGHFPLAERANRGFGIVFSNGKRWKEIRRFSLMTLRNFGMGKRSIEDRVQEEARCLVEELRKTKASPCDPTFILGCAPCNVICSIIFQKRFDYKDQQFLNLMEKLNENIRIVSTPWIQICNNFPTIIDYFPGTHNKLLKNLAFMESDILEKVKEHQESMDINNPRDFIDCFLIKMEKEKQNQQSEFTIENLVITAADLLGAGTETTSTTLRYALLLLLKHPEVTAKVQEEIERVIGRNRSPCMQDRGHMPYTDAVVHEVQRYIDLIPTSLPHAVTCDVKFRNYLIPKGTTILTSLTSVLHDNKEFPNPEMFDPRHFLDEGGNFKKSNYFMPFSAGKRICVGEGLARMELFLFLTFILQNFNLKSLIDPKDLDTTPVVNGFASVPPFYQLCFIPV
Chain of Cytochrome P450 3A7 (Homo sapiens) (P24462 whole entry, looked up): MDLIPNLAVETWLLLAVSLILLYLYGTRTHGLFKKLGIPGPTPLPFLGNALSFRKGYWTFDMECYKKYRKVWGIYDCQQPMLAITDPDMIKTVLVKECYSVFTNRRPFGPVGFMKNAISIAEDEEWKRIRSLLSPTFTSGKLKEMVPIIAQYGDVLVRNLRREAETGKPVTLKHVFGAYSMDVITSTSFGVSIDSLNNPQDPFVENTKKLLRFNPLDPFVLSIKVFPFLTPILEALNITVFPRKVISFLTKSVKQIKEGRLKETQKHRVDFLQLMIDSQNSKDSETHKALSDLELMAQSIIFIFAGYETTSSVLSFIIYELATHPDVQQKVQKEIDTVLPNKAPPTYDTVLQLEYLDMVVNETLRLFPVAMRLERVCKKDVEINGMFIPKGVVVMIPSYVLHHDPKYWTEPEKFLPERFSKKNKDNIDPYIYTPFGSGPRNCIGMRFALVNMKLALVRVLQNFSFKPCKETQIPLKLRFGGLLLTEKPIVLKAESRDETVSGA

CCCCC(CC)COC(=O)CCCCC(=O)OCc1ccccc1 (configuration not stated)
not listed: [12] | [13] | [14] | [15]
inactive: all other assays above

COC(=O)CCCCC(=O)OC
not listed: [14] | [15]
inactive: all other assays above

CN1CCN(c2ccccc2/C=C2\SCCN(c3ccc(Cl)c(Cl)c3)C2=O)CC1
active: [2] 4.69 µM | [3] 93.4 µM | [4] 50 µM | CYP2E1 (gene 1571) 12.8 µM | CYP4A11 (gene 1579) 17.4 µM | [8] 50 µM | [10] 15.8 µM | [13] 93.9 µM
not listed: [12] | [14] | [15]
inactive: all other assays above

COCC(C)O (configuration not stated)
not listed: [4] | [13]
inactive: all other assays above

CCOC(=O)CC(O)(CC(=O)OCC)C(=O)OCC
not listed: [12] | [13]
inactive: all other assays above

CCCCC(CC)COC(=O)CCCCC(=O)OCC(CC)CCCC (configuration not stated)
not listed: [12] | [15]
inactive: all other assays above

CCCCOCCO
not listed: [13] | [14] | [15]
inactive: all other assays above
